MsrA inhibitor – inhibitors of bovine MsrA. inhibition, % at 15.5 µM. hit rate 0.75% among 360,000. purified bovine MsrA, absorbance read-out; in the data active means inhibition above about 4.5%;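 further: 0% = vehicle wells with enzyme and 100% = reference inhibitor wells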
rCAG RNA binder – molecules binding r(CAG) RNA repeats; r(CAG) RNA repeat, TO-PRO-1 dye displacement fluorescence; inhibition, % at 3 µM; hit rate 1.3% among 370,000;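 active means inhibition above the plate cutoff, the mean of all test compounds on that plate plus 3 SD, cut at about 35% in these data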;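 further: 0% = DMSO alone and 100% = 100 µM mitoxantrone as full dye displacement; higher means more dye released from RNA so lower well fluorescence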
bovine MsrA act – bovine methionine sulfoxide reductase A activation; purified bovine MsrA, absorbance read-out; activation, % at 10.6 µM; hit rate 0.3% among 360,000; in the data active means activation above about 7.5%;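 further: 0% = vehicle and 100% = reference activator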
NadD block – NadD (S. aureus) enzyme inhibition; AID 602399; inhibition, % at 20 µM; purified NadD enzyme, colorimetric absorbance read-out; hit rate 0.78% among 360,000; in the data active means inhibition above about 26%
rCAG binder conf – r(CAG) RNA repeat binding, confirmation; shares compounds with rCAG RNA binder; TO-PRO-1 dye displacement fluorescence; inhibition, % at 3 µM; hit rate 70% among 4,300; AID 652065;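 active means inhibition above a per-plate cutoff, the mean inhibition of sample wells plus 3 SD, cut at about 35% in these data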;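 further: loss of TO-PRO-1 fluorescence as compound displaces dye from 1x1 AA loop RNA; 0% = DMSO only wells and 100% = 100 µM mitoxantrone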
DNA CAG counter – DNA CAG dye complex inhibition counter-screen | AID 652068 | inhibition, % at 3 µM | hit rate 94% among 4,300 | d(CAG) DNA oligo TO-PRO-1 dye displacement, fluorescence | shares compounds with rCAG RNA binder;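 active means inhibition above its plate's cutoff, the mean test-well inhibition plus 3 SD, cut at about 4.8% in these data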;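 further: 0% = DNA dye mix with DMSO and 100% = 100 µM mitoxantrone; hits displace the dye from DNA and so lower well fluorescence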
Starred values were filed as active, the others as inactive. Most compounds without a hit are left out; they make up all but 2.7% or so of the library.

Cc1ccc(Oc2ccc(NS(=O)(=O)c3cccc(C(=O)O)c3)cc2)cc1 was read as MsrA inhibitor 0, rCAG RNA binder 38*, bovine MsrA act -9, NadD block -1, rCAG binder conf 38* and DNA CAG counter 10*.
`Nc1nc2c(c(=O)[nH]1)C(c1cccc3ccccc13)C1=C(N2)c2ccccc2C1=O` (stereo unspecified) gave MsrA inhibitor -1, rCAG RNA binder 78*, bovine MsrA act -3, NadD block 12, rCAG binder conf 57* and DNA CAG counter 34*.
Screening O=C(O)c1cc(S(=O)(=O)N2CCN(S(=O)(=O)c3ccc4ccccc4c3)CC2)ccc1Br returned MsrA inhibitor 1, rCAG RNA binder 53*, bovine MsrA act -1, NadD block 7, rCAG binder conf 43* and DNA CAG counter 15*.
`O=Cc1ccc(/C=C2\c3ccccc3C(=O)N2c2ccccc2)o1` gave MsrA inhibitor 2, rCAG RNA binder 41*, rCAG binder conf 23 and DNA CAG counter 15*.
For CC(C)=CCc1c2c(c3occ(-c4ccc(O)c(O)c4)c(=O)c3c1O)C=CC(C)(C)O2 the results were MsrA inhibitor 0, rCAG RNA binder 47*, bovine MsrA act 0, NadD block 15, rCAG binder conf 43* and DNA CAG counter 28*.
Screening CCCc1nc2ccc(C(=O)OC)cn2c1Cc1cccc(F)c1 returned MsrA inhibitor 0, rCAG RNA binder 5, bovine MsrA act -11 and NadD block 2.
COc1ccc(-c2ccc(NS(=O)(=O)c3cccc([N+](=O)[O-])c3)cc2)nn1 was read as MsrA inhibitor 1, rCAG RNA binder 21, bovine MsrA act -3 and NadD block 1.
Screening Cc1cc(OCC(=O)N2CCOCC2)ccc1NC(=O)c1ccccc1C returned MsrA inhibitor 1, rCAG RNA binder -6, bovine MsrA act -3 and NadD block 1.
For Cc1cc(OCC(=O)OCC(=O)c2c(N)n(C)c(=O)n(C)c2=O)ccc1Cl the results were MsrA inhibitor 1, rCAG RNA binder 5, bovine MsrA act -4 and NadD block 1.
Screening CC1=NN(c2ccccc2C(=O)O)C(=O)C1N=Nc1ccccc1 (stereo unspecified) returned MsrA inhibitor 1, rCAG RNA binder 44*, bovine MsrA act -8, NadD block 3, rCAG binder conf 40* and DNA CAG counter 10*.
For N#Cc1c(N(CCO)CCO)nc(N)c2c(N)nc3c(c12)CC(=O)N3CC1CCCO1 (stereo unspecified) the results were MsrA inhibitor 0, rCAG RNA binder 35*, bovine MsrA act -8, NadD block -18, rCAG binder conf 10 and DNA CAG counter 5.7*.
`O=C(NC(=S)Nc1cccc2c(O)cccc12)c1ccccc1[N+](=O)[O-]` gave MsrA inhibitor 0, rCAG RNA binder 39*, bovine MsrA act -2, NadD block 9, rCAG binder conf 12 and DNA CAG counter 7.3*.
N=C1/C(=C\c2ccc(OC(=O)c3ccccc3Cl)cc2)C(=O)N=C2SC(N3CCOCC3)=NN12 was read as MsrA inhibitor 3, rCAG RNA binder 37*, bovine MsrA act -2, NadD block 48*, rCAG binder conf 63* and DNA CAG counter 27*.
O=C(Nc1cccc(C(=O)O)c1)/C(=C\c1ccc2c(c1)OCO2)NC(=O)c1ccccc1Br was read as MsrA inhibitor 3, rCAG RNA binder 13, bovine MsrA act -12 and NadD block -3.
Screening COc1cc(/C=C2/C(=N)N3C(=NC2=O)SN=C3S(C)(=O)=O)ccc1OS(=O)(=O)c1ccc(C)cc1 returned MsrA inhibitor 2, rCAG RNA binder 32, bovine MsrA act -3 and NadD block 20.
For Cc1oc(/C=N/NC(=O)CC2(C)OCCO2)cc1Br the results were MsrA inhibitor 0, rCAG RNA binder 1, bovine MsrA act -9 and NadD block -7.
Screening CC(C)(C)OC(=O)[C@H](Cc1ccccc1)NCC(=O)OCc1ccc(C(=O)NCc2ccccc2)cc1 returned rCAG RNA binder 1.
CN(c1ccc(OCC(=O)N2CCN(c3ccc(F)cc3)CC2)cc1)S(=O)(=O)c1cccs1 was read as MsrA inhibitor 0, rCAG RNA binder 1, bovine MsrA act -7 and NadD block 0.
`Cc1ccc(-n2c(SCC(=O)Nc3ccc(S(=O)(=O)Nc4cc(C)nc(C)n4)cc3)nnc2-c2ccc(C(C)(C)C)cc2)cc1` gave rCAG RNA binder 44*, rCAG binder conf 42* and DNA CAG counter 16*.
For CCOc1ccc(Cc2c(C)[nH]c3ccc(C(=O)O)cc3c2=S)cc1 the results were MsrA inhibitor 1, rCAG RNA binder 36*, bovine MsrA act -4, NadD block 1, rCAG binder conf 32 and DNA CAG counter 7.6*.
`O=C(Nc1cccc(C(=O)O)c1)/C(=C/c1ccc2c(c1)OCO2)NC(=O)c1cccc(Br)c1` gave MsrA inhibitor 3, rCAG RNA binder 42*, bovine MsrA act -3, NadD block 10, rCAG binder conf 25 and DNA CAG counter 6.1*.
`c1coc(-c2nnc3sc(Cc4cccs4)nn23)c1` gave MsrA inhibitor 1, rCAG RNA binder 36*, bovine MsrA act -8, NadD block 2, rCAG binder conf 9 and DNA CAG counter 5.2*.
For O=C(O)CC/C(=C\c1ccc(N2CCOCC2)c([N+](=O)[O-])c1)c1nc2ccccc2s1 the results were MsrA inhibitor 3, rCAG RNA binder 48*, bovine MsrA act -6, NadD block 10, rCAG binder conf 66* and DNA CAG counter 25*.
For O=C(Nc1ccc(-c2csc(Nc3cccc(C(F)(F)F)c3)n2)cc1)c1ccccc1 the results were MsrA inhibitor 1, rCAG RNA binder 23, bovine MsrA act 0 and NadD block 14.
`Cc1ccc(OS(=O)(=O)c2ccccc2)c(/C=N/N=C2\NC(=O)C(C)S2)c1` (stereo unspecified) gave MsrA inhibitor 0, rCAG RNA binder 36*, bovine MsrA act 0, NadD block -1, rCAG binder conf 46* and DNA CAG counter 13*.
O=C(O)c1ccc(-n2cccc2/C=C2/NC(=O)N(c3cccc(Cl)c3)C2=O)cc1 was read as MsrA inhibitor 4, rCAG RNA binder 39*, bovine MsrA act -2, NadD block 11, rCAG binder conf 31 and DNA CAG counter 8.8*.
Screening CC1CCCN(C(=O)C2CCN(c3ncnc4c3nc3n4CCCCC3)CC2)C1 (stereo unspecified) returned MsrA inhibitor 0, rCAG RNA binder -8, bovine MsrA act 0 and NadD block -2.
Screening CCOC(=O)Nc1ccc2c(CN3CCN(S(=O)(=O)c4ccccc4F)CC3)cc(=O)oc2c1 returned MsrA inhibitor 1, rCAG RNA binder 5, bovine MsrA act -3 and NadD block 6.
Screening COc1cccc2c1C(=O)c1c(O)c3c(c(O)c1C2=O)C[C@@](O)(C(=O)CO)C[C@@H]3O[C@H]1C[C@H](N)[C@H](O)[C@H](C)O1 returned MsrA inhibitor -1, rCAG RNA binder 10, bovine MsrA act -1 and NadD block 19.

High-throughput results (PubChem BioAssay)
